Among the data in PubChem BioAssay AID1508600 (Functional Genomics Laboratory (NCATS/FGL), 2020) are z-score values, retold here.

Out of some 53,000 sequences screened, about 3,700 (7%) were called active. Many of the other results were omitted from the sample, so actives are more common in it than they were. A number with no mark means an inactive call.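 The calls were made as follows: active = gene knockdowns whose robust z-score for IL-1 alpha signal is at least 2 or at most -2, so actives lie on both sides; inactive = the rest.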

A short description of this experiment: Components of the Cytosolic LPS Sensing Pathway: Gene Identification via Genome-wide siRNA Screen.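 Also: robust z of the log signal after scaling to non-targeting control siRNA wells of the plate.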 As to conditions: RAW264.7 macrophages, IL-1a HTRF, actives lie on both sides, screened at 100 nM (by protocol), cells primed 5 h with Pam3CSK4 first. The gist of the method: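 Read-out: IL-1a HTRF on supernatant, divided by plate negative-control median ×100, log-transformed and converted to robust z-score. Cells were RAW264.7 given 100 nM siRNA, Pam3CSK4-primed 5 hours, then LipidA-transfected 24 hour.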
On the technique in general: TR-FRET usually uses a lanthanide donor and a delayed reading to cut background.
On to GGUAUCAACAUCACGAUUCTT against Mrgpra1, for which the z-score was 0.487. Turning to GGAAAGAUCACUCUUGCAUTT against Pon1, the z-score was -0.58. For CCCAAUACAUGAGCUUCUGTT against Ch25h, the z-score is -0.209. For the sequence CCUACCAUAGCAACACUAUTT against Kcna2, the z-score was 3.14 (active). For GCUGUCACUUUGAAUCCCUTT against Nrg1 the value was -0.988; for GGUUCUGGUGGUGAAUGUGTT against Kcnd1, -1.51; for GGAAAUGACAAGUAUGAAGTT against Gria4, -1.33. Turning to “GCAUCUUAGGCAUUGCUAGTT against Pcna”, the z-score was -0.156.

Take GCUACCUUCAGACAAGCACTT against Prss32: the z-score is -0.877. Consider GGUGUCCUUUCAAGUUGAUTT against Spg11, for which the z-score was 2.15 (active).

For GGAGCACUUUAAGUUAUACTT against Rnf225, the z-score was 1.73. Next, GGCAAGGCUACUACUUGCATT against Fgf14: -0.117. Regarding GGAUGUCCAGAUGUAAAUATT against Vps16, the z-score was -0.974. Turning to CGGCAGAUUGCUGCUUUGATT against Vmn2r122, the z-score was 2.73 (active). For GGGAUAGCUGUCUUUCAUUTT against Extl3 the value was -1.02. For GGAGAUCCUCAUUUGUGUGTT against Ftmt the value was -1.99; for GGGAUACAGAUUUUGUUUATT against Olfr1261, -0.116; for CCGAAGGACAGUGUUUAUUTT against Mfsd11, 0.212.

For “GGACAUCCAGACCAAUGUCTT against Psmd8”, the z-score was 1.1. On to GGGAAAGAUAAAUGUUUCCTT against Gucy1b1, for which the z-score is 1.89. On to GGCUGUGGUAUUUUUGGUUTT against Vopp1, for which the z-score was 2.15 (active). As for GGCUUGGUGUUUUGAUUAGTT against Rogdi, the z-score was 1.6.

As for GCUUGAAUAUGAGAACGAATT against Deup1, the z-score is -0.451. Next, CCCGCUAUUUGGUGCUAACTT against Amh: 3.21 (active).

GGAAUUAUUCAGCAAGACUTT against Cdrt4: the z-score is -0.636. As to GCGAAGGAAUUUAAGGACCTT against Tmod1, the z-score was 0.836. On to GGGAUCAAUGCUUAAUACATT against Zfp2, for which the z-score was 1.1. For CCGUGACGAGCUUGUGGUUTT against Ap3b2 the value was 0.788; for GGAAACGUGGGCAUGAUCATT against Olfr944, -0.239.
